# Measured values taken from PubChem BioAssay AID596 (National Center for Advancing Translational Sciences (NCATS), 2007).
# Screen size: about 71,000 compounds; about 1,400 (2%) were called active. A call without a number means that no potency is given here. Another 3% or so got no clear call; they are omitted. The sample as a whole holds a higher share of actives than the screen did. A number with no mark means an inactive call. Calls follow the shape of the dose curve; as a rule, active = well fitted curve in the direction sought with a large enough effect; inconclusive = small, poorly fitted or top-dose-only effect; inactive = no such curve, though single readings can be large or run the other way.
# Target: Microtubule-associated protein tau (Homo sapiens) (UniProt P10636)
# Sequence (P10636 whole entry, looked up): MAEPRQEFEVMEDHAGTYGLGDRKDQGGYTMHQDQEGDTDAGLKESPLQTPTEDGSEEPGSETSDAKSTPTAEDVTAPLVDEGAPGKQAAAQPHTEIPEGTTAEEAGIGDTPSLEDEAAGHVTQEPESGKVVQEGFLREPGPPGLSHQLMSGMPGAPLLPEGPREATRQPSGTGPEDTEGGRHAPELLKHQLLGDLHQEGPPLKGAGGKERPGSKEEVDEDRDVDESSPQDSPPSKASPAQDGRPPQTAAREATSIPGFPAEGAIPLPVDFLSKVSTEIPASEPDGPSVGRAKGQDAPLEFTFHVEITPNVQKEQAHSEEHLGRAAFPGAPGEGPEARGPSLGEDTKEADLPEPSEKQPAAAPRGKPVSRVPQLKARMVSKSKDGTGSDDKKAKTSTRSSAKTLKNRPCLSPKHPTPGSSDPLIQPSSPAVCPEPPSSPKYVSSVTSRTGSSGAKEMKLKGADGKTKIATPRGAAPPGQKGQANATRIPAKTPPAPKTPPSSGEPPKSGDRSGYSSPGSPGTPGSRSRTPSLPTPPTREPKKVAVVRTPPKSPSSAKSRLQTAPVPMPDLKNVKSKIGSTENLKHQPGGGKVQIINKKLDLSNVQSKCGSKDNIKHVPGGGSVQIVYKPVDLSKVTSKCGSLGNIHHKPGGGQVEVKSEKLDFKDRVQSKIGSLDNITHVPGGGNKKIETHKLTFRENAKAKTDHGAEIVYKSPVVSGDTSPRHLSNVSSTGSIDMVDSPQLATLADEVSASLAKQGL
# Test: qHTS Assay for Tau Filament Binding;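 also: actives lower thioflavin S fluorescence by blocking filaments or displacing dye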
# Conditions: recombinant tau filaments, thioflavin S fluorescence, 15 h, filaments grown with octadecylsulfate alongside compound; series mostly up to 57.1 µM
# Description: NIH Molecular Libraries Screening Centers Network [MLSCN]
# NIH Chemical Genomics Center [NCGC]
# Assay Provider: Jeffrey A. Kuret, Ohio State University
# Tau monomers form filaments in vitro in the presence of anionic detergents or fatty acids. The dye Thioflavine S (ThS) binds to tau filaments and upon binding, increases in fluorescence several fold. Small molecules that displace ThS binding or prevent filament binding are identified by a reduction in ThS fluorescence. This assay used histidine-tagged, recombinant human tau protein containing the products of exons 2, 3, and 10 that was provided by Jeff Kuret, Ohio State University. To form filaments, 1 uM tau was incubated with 30 uM sodium octadecylsulfate (ODS) in reagent buffer (10 uM thioflavine S, 5 mM 1,4-dithioerythreitol (DTT), 100 mM sodium chloride, 10 mM HEPES pH 7.4) for 15 hrs at 37 C.
# NCGC Assay Protocol Summary:
# Assay Steps. Two uL/well of 2 uM tau in reagent buffer (10 uM thioflavine S, 5 mM DTT, 100 mM sodium chloride, 10 mM HEPES pH 7.4) was dispensed into solid black 1536-well plates. Twenty-three nL compound was transferred to the assay plate after which 2 uL/well of 60 uM ODS in reagent buffer was dispensed for a final assay volume of 4 uL /well. Following 15 hours of incubation at 37 C, fluorescence was detected by an Envision (Perkin Elmer) using 450/8 nm excitation and 510/23 nm emission.
# Keywords: NIH Roadmap, MLSCN, MLI, MLSMR, qHTS, NCGC, Alzheimer's disease, Neurofibrillary lesions, tau, tubulin assembly, microtubule stability, cytoskeletal integrity, fibrillization, thioflavin dyes, Amyloidgenic
# Potency is read from the fitted curve at half-maximal effect.
SMILES,Potency,"activity change, negative = inhibition"
Cc1cccc(OCC(O)Cn2c(=N)n(CCN3CCOCC3)c3ccccc32)c1 (stereo not given),inactive,–
Cc1cc2ccccc2n2c(SCC(=O)N3CCN(C(=O)c4ccco4)CC3)nnc12,inactive,–
O=C(CSc1nnc(Cc2ccccc2)n1-c1ccccc1)N1CCOCC1,inactive,–
CCCC1CC(C)(C(=O)Cn2[nH]c(=O)ccc2=O)OC1=O (stereo not given),inactive,–
c1ccc(CSc2nnc(-c3ccco3)n2Cc2ccccc2)cc1,inactive,–
COc1ccc(-n2c(=O)c(C)nc3cnc(N4CCOCC4)nc32)cc1,inactive,–
CN(C(=O)COc1ccccc1)c1nnc(-c2ccncc2)s1,inactive,–
COc1ccccc1-c1nc(N2CCN(C)CC2)c2ccccc2n1,inactive,–
CCOC(=O)c1ccn(-c2nc(-c3ccco3)cc(C(F)(F)F)n2)n1,inactive,–
O=C1C(c2[nH]c3ccccc3c2O)=Nc2ccccc21,inactive,–
CCN(CC)C(=O)c1sc(NC(=O)c2ccco2)c(C#N)c1C,inactive,–
C=CCOC(=O)COCCC(C)C,inactive,–
CNC(=O)C1(C)C=CC2(CCCCC2)N1C(C)=O (stereo not given),inactive,–
Cn1c(-c2ccco2)nc2cc3ccccc3cc21,inactive,–
O=C1c2ccccc2-c2ncnc3c(N4CCOCC4)cc(N4CCOCC4)c1c23,5.01 µM (active),–
COc1cc([C@H]2c3cc4c(cc3[C@@H](O[C@@H]3O[C@H]5CO[C@@H](C)O[C@]5(O)C[C@H]3O)[C@@H]3COC(=O)[C@H]23)OCO4)cc(OC)c1O,inactive,–
CCOC(=O)C(C)Oc1cccc2c(=O)n(CC(=O)N3CCc4ccccc43)ccc12 (stereo not given),inactive,–
Cc1ccc(C2CC(c3cccc(Br)c3)n3nc(N)nc3N2)cc1 (stereo not given),inactive,–
COc1cc(-c2nn3c(-c4cccc(C)c4)nnc3s2)cc(OC)c1OC,inactive,–
C=CC(=O)OCCOCCOCCOCCOC(=O)C=C,inactive,–
COc1ccc(Cc2nnc(NS(=O)(=O)Cc3ccccc3)s2)cc1,inactive,–
COc1ccc(C(=O)N/N=C2/C(=O)c3c(C)cc(C)cc3CC2(C)C)cc1,5.01 µM (active),–
Cc1cccc(NC(=O)C2CCN(S(=O)(=O)c3cccc4cccnc34)CC2)c1,inactive,–
Cc1nn(C(=O)c2ccoc2C)c(N)c1-c1ccccc1,inactive,–

SMILES,Potency,"activity change, negative = inhibition"
COC(=O)Nc1ncc(CN2C(=O)c3ccccc3C2=O)s1,inactive,–
COC(=O)c1ccc2c(=O)n(CC3CCCO3)c(=S)[nH]c2c1 (stereo not given),inactive,–
N#Cc1ccc(COC(=O)Cn2nnc(-c3ccccc3)n2)cc1,inactive,–
CCC(C)(C(=O)NC1CCCC1)N(C(=O)CNC(C)=O)c1ccc(C)cc1 (stereo not given),inactive,–
COc1ccc(CCn2c(=N)c(C(=O)NCc3ccco3)cc3c(=O)n4cccc(C)c4nc32)cc1,2 µM (active),–
CO[C@@H]1/C=C\O[C@]2(C)Oc3c(C)c(O)c4c(O)c(c(CN(C)C)c(O)c4c3C2=O)NC(=O)/C(C)=C\C=C[C@@H](C)[C@@H](O)[C@H](C)[C@@H](O)[C@H](C)[C@H](OC(C)=O)[C@@H]1C,–,3.4% [at 11.4 µM]
CCc1ccc(CCC(=O)Nc2ccc(S(N)(=O)=O)cc2)o1,inactive,–
O=C(Cl)c1ccccc1[N+](=O)[O-],inactive,–
O=C(CSc1nnc(-c2cccnc2)n1Cc1ccco1)c1ccc(Cl)cc1,inactive,–
COc1ccc(C(=O)Nc2ccc3c(c2)OCO3)cc1OC,inactive,–
CCc1ccc2oc(-c3ccc(N)cc3)nc2c1,25.1 µM (active),–
FC(F)(F)c1cc(-c2ccco2)nc(N2CCOCC2)n1,inactive,–
O=C1C(=O)N(CCN2CCOCC2)C(c2ccccn2)/C1=C(/O)c1ccc(Cl)cc1 (stereo not given),inactive,–
CC(=O)CC(C)C,inactive,–
Cc1cccc(C(=O)O)c1,inactive,–
CCCCC(CC)CN (stereo not given),inactive,–
CCCC(C(=O)NCc1ccco1)N(C(=O)CNS(=O)(=O)c1ccccc1)C1CCCC1 (stereo not given),inactive,–
O=C(Nc1ccccc1)Nc1ccccc1C(=O)NCc1ccco1,inactive,–
O=C(CSc1nc2[nH]ncc2c(=O)n1-c1ccccc1)N1CCCc2ccccc21,inactive,–
CCN(CC)CCN1C(=O)C(=O)/C(=C(/O)c2ccccc2)C1c1ccccc1F (stereo not given),inactive,–
CCS(=O)(=O)N(C)[C@@H]1c2cc(C#N)ccc2OC(C)(C)[C@H]1O,39.8 µM (active),–
Brc1ccc(OCCn2ccnc2)cc1,inactive,–
CCOC(=O)Cn1c2c(c(-c3ccccc3OC)cc1=O)CCCC2,inactive,–
CCCCCCCCCCCC(=O)O,inactive,–

SMILES,Potency,"activity change, negative = inhibition"
COc1ccc(N=Cc2c(O)[nH]c3ccccc23)cc1OC,12.6 µM (active),–
c1cnn(-c2cc(N3CCOCC3)ncn2)c1,inactive,–
c1ccc(-c2oc3ncnc(N4CCOCC4)c3c2-c2ccccc2)cc1,inactive,–
COc1ccc(OC)c(Nc2nc(-c3ccc(O)c(O)c3)cs2)c1,20 µM (active),–
CCCn1c(SCC(N)=O)nnc1C(C)C,inactive,–
Cc1ccc(Cn2c(NC(=O)c3ccco3)nc3ccccc32)cc1,inactive,–
CCOC(=O)CSc1nc2c(sc(=S)n2CCc2ccccc2)c(=O)n1Cc1ccco1,inactive,–
O=C1NC(=O)[C@@](Cc2ccccc2)(c2cccnc2)N1,–,-0.4% [at 11.4 µM]
C[N+](C)(CCCCCC[N+](C)(C)CCCN1C(=O)c2cccc3cccc(c23)C1=O)CCCN1C(=O)c2cccc3cccc(c23)C1=O,2 µM (active),–
COc1ccc(N)c(C)c1,inactive,–
CC[N+](C)(CC)CCC[n+]1c(-c2ccccc2)c2cc(N)ccc2c2ccc(N)cc21,1.58 µM (active),–
C#CCCCCCCCCCCCCCCCC(=O)O,31.6 µM (active),–
COC(=O)CCCCCN1C(=O)NC(c2ccc(-c3ccccc3)cc2)C(C(=O)OCc2ccccc2)=C1C (stereo not given),inactive,–
CC(Cc1ccccc1)C(=O)N(C)Cc1ccccc1 (stereo not given),inactive,–
Cc1cccn2c(=O)c3cc(C#N)c(=O)n(CCCN4CCOCC4)c3nc12,inactive,–
CCCc1cc(=O)[nH]c(SCc2ccc(C#N)cc2)n1,inactive,–
c1ccc(CSc2nnc(-c3ccco3)c(-c3ccco3)n2)cc1,7.94 µM (active),–
Cc1cccc(NC(=O)CSC(N)=O)c1C,inactive,–
COc1ccccc1-c1nc(NCc2cccs2)c2ccccc2n1,2.51 µM (active),–
COCCn1c(=O)[nH]c2cc(C(=O)NCc3cccnc3)ccc2c1=O,inactive,–
CN(C)C(=O)/N=N\C(=O)N(C)C,inactive,–
O=c1cc(-c2ccc(O)c(O)c2)oc2cccc(O)c12,39.8 µM (active),–
